Test results as given in PubChem BioAssay (NCI).
Compounds without any hit were thinned out: in the full panel of roughly 79,000, 15% have a hit. Rule as the data show it: active = growth inhibition above about 70%; inactive = the rest.

What was measured:
[1] = NCI Yeast Anticancer Drug Screen. Data for the rad50 strain (AID 155);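 also: 0% = growth of vehicle-only cultures of the same strain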; conditions: S. cerevisiae rad50 strain growth inhibition; at 50.0 µM; stronger effect = higher value
In short: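 Compounds were tested on a yeast strain with an engineered DNA damage repair alteration; the reported value is growth inhibition normalised to vehicle treatment.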

[2] = NCI Yeast Anticancer Drug Screen. Data for the mec2-1 strain (AID 157); conditions: S. cerevisiae mec2-1 strain, at 50.0 µM, stronger effect = higher value
In short: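 Cells of the genetically defined mec2-1 yeast strain are incubated with test compound. Inhibition of growth is calculated against vehicle-treated controls.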

[3] = NCI Yeast Anticancer Drug Screen. Data for the sgs1 mgt1 strain (AID 161);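 also: 0% = growth of cultures given vehicle only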; conditions: S. cerevisiae sgs1 mgt1 strain, at 50.0 µM, stronger effect = higher value
In short: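 Inhibition of yeast growth, normalised to vehicle-treated controls, is reported for a strain bearing genetic alterations in DNA damage repair.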

[4] = NCI Yeast Anticancer Drug Screen. Data for the cln2 rad14 strain (AID 165);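 also: 0% = growth equal to vehicle treated cultures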; conditions: S. cerevisiae cln2 rad14 strain, at 50.0 µM, stronger effect = higher value
In short: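 The screen exposed genetically defined yeast (cln2 rad14) to test compounds and scored growth inhibition relative to vehicle-treated controls.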

[5] = NCI Yeast Anticancer Drug Screen. Data for the bub3 strain (AID 167); conditions: S. cerevisiae bub3 mutant strain, at 50.0 µM, stronger effect = higher value
In short: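 Growth of a checkpoint-deficient yeast mutant is measured after compound exposure. Values represent inhibition relative to vehicle.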

[6] = NCI Yeast Anticancer Drug Screen. Data for the mlh1 rad18 strain (AID 175); conditions: S. cerevisiae mlh1 rad18 strain growth inhibition; at 50.0 µM; stronger effect = higher value
In short: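 Compound-treated yeast growth, normalised to vehicle controls. Strain bears defined DNA repair mutations.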

Measured: growth inhibition

O=C(NN1C(=O)C(Cl)C1c1cccc(O)c1)c1ccccc1O (centres undefined)
inactive: [1] -47.5% | [2] -34% | [3] -32.8% | [4] 5.55% | [5] -29.2% | [6] -39.1%

CCC(C(N)=O)C(C)(C)C (centres undefined)
inactive: [1] -0.15% | [2] -12.2% | [3] -4.7% | [4] 7.3% | [5] 12.3% | [6] -1.2%

CCCNc1nc(N)[nH]c(=O)c1NC=O
inactive: [1] 2.45% | [2] -9.25% | [3] -6.7% | [4] -12.3% | [5] -15% | [6] -0.85%

CCCCCC(=O)OCCN(C)C
inactive: [1] -7.15% | [2] -24.2% | [3] -4.45% | [4] 21.1% | [5] -13.5% | [6] 24.9%

CC1=NN(c2ccccc2)C(=O)/C1=C\c1ccc([N+](=O)[O-])cc1
inactive: [1] 25.9% | [2] 29.1% | [3] 28.4% | [4] 18.9% | [5] 18.4% | [6] 19.5%

COc1ccc2nccc(C)c2c1
inactive: [1] -13% | [2] 16.9% | [3] -0.9% | [4] -0.9% | [5] 1.5% | [6] -0.25%

CSCCC(NC(C)=O)C(=O)O (centres undefined)
inactive: [1] 6.1% | [2] 1.5% | [3] -14.4% | [4] -3.55% | [5] -4.85% | [6] -8.3%

CCN(CC)C(=O)Oc1cc(C(=O)N(CC)CC)c(OC(=O)N(CC)CC)cc1C(=O)N(CC)CC
inactive: [1] 5.1% | [2] 8.15% | [3] -1.6% | [4] -1.4% | [5] 1% | [6] 30.1%

O=C(Cl)C(c1ccccc1)N1C(=O)c2ccccc2C1=O (centres undefined)
inactive: [1] 7.15% | [2] 2.15% | [3] 0% | [4] -38.5% | [5] -4% | [6] 0.95%

COc1ccc(/C=N\S(=O)(=O)c2ccc(OC)cc2)cc1
inactive: [1] 16.3% | [2] 13.7% | [3] 15.1% | [4] 8.8% | [5] 2.2% | [6] 0.5%

CC(C)(C)N1CCC(=O)C1=O
inactive: [1] 23.8% | [2] 22.9% | [3] 1.85% | [4] 7.85% | [5] 5.85% | [6] 17.8%

COc1cc(OC)c(C2CC(C)(O)Oc3cc4c(cc32)OCO4)c(OC)c1 (centres undefined)
inactive: [1] 17.4% | [2] 3.8% | [3] 26.9% | [4] 3.9% | [5] 22.1% | [6] 11.8%

CCCCCCCCOC(=O)Nc1ccc(S(=O)(=O)CC)cc1
inactive: [1] -3.3% | [2] -7.2% | [3] -23.3% | [4] -31.9% | [5] -2.15% | [6] -22.2%

COc1c(CO)cc(C)cc1CO
inactive: [1] 4.15% | [2] -0.5% | [3] -6.95% | [4] 3.05% | [5] -0.7% | [6] 0.5%

COc1cc(CNC(=O)CCCCCCCCCCSSCCCCCCCCCCC(=O)NCc2ccc(O)c(OC)c2)ccc1O
inactive: [1] -20.4% | [2] -32.8% | [3] -22.9% | [4] 5.9% | [5] -13.3% | [6] -24.8%

CC(/C=C/c1ccccc1)=N\NC(=O)c1ccccc1
inactive: [1] 44.8% | [2] 5.3% | [3] -5.4% | [4] 4.3% | [5] -15.1% | [6] -47.1%

Oc1cccc2nc3ccccc3cc12
inactive: [1] 4.3% | [2] 1.15% | [3] 16.2% | [4] -10% | [5] 3% | [6] 9.6%

C1COC(C2=NCCO2)=N1
inactive: [1] -12.5% | [2] 2.6% | [3] -14.1% | [4] -42% | [5] 6.1% | [6] -0.4%

O=c1c2cc(S(=O)(=O)Nc3ccc(Cl)cc3Cl)ccc2ncn1NS(=O)(=O)c1cccc2ccccc12
inactive: [1] 10.9% | [2] -5.4% | [3] 28.6% | [4] 18.8% | [5] 8.85% | [6] 14.9%

O=C(Cn1c2c(c3ccccc31)CCCC2)N1CCCC1
inactive: [1] -11.8% | [2] -39.9% | [3] 0.05% | [4] 2.75% | [5] 7.05% | [6] -23.7%

COC(=O)c1nc2c(n(C)/c1=N/C(=O)Nc1ccccc1)CCCC2
inactive: [1] 61.5% | [2] -2.9% | [3] 4.25% | [4] -7.65% | [5] 4.65% | [6] -50.6%

CC(C)CCCC(C)C1CCC2C3CCC4=C/C(=N/O)CCC4(C)C3CCC12C (centres undefined)
inactive: [1] 40.2% | [2] 12.2% | [3] 40.8% | [4] 34.5% | [5] 25.2% | [6] 32.6%

O=C(CCCCl)c1ccc(O)cc1
inactive: [1] -29.4% | [2] -36% | [3] 2.75% | [4] 11.8% | [5] -17.6% | [6] 0.1%

O=C1CSC2=NC3=C(COC/C3=C\c3ccc(F)cc3)C(c3ccc(F)cc3)N12 (centres undefined)
inactive: [1] 16.6% | [2] 28.3% | [3] 41.9% | [4] 21.2% | [5] 30.1% | [6] 31.2%

O=C(NC1CCCCC1)N(C1CCCCC1)C1CCCCC1
inactive: [1] 7.65% | [2] 9.95% | [3] -2.05% | [4] 2.85% | [5] 23.9% | [6] 1.85%

O=[N+]([O-])c1cc(Cl)ccc1Sc1ccccc1
inactive: [1] 39.6% | [2] 8.25% | [3] 34.3% | [4] 21.9% | [5] 24.7% | [6] 27.3%

N#Cc1c2nc3ccccc3nc2n2ccccc12
inactive: [1] 0.7% | [2] 19.4% | [3] -18.9% | [4] 1.25% | [5] 1.15% | [6] 53.8%

S=c1c2ccccc2sn1-c1ccccc1
inactive: [1] 26.2% | [2] 21.6% | [3] 14.9% | [4] -0.85% | [5] -12.9% | [6] 51.5%

NC(=O)C1CC(O)CN1C(=O)c1cccnc1 (centres undefined)
inactive: [1] 11.2% | [2] 19.8% | [3] 15.3% | [4] -7% | [5] 8.9% | [6] 5.35%

CCCC(O)(Cc1ccccc1)c1ccccc1 (centres undefined)
inactive: [1] -39% | [2] -25.5% | [3] -15.2% | [4] -3.45% | [5] -15.2% | [6] -14%

O=[N+]([O-])c1ccc(CN2CCC(C(=S)Nc3ccccc3)=C2c2ccccc2)cc1
inactive: [1] 9.6% | [2] 0.3% | [3] 8.8% | [4] 9.05% | [5] -1.2% | [6] 12.4%

N/N=C(/Cc1ccccc1)NNO
inactive: [1] 30.4% | [2] 13.8% | [3] 27.1% | [4] 22.4% | [5] 12.8% | [6] 22.2%

COc1cc(-c2ccc(Nc3ccccc3C(=O)O)c(OC)c2)ccc1Nc1ccccc1C(=O)O
inactive: [1] -4.45% | [2] 0.2% | [3] 1.05% | [4] 8.15% | [5] 3.8% | [6] -11.9%

CCCC(C)C(=O)OCCCc1ccccc1 (centres undefined)
inactive: [1] 7.55% | [2] -5.2% | [3] 2.9% | [4] -20.1% | [5] 18.8% | [6] 3.8%

C=C(C)[C@@H]1CC[C@@H](C)C[C@H]1O
inactive: [1] 9% | [2] -11.8% | [3] -1.55% | [4] 13.8% | [5] 9.95% | [6] -1.65%

Cc1nc2cc([N+](=O)[O-])ccc2c(NCCCN(C)C)c1C
inactive: [1] 6.6% | [2] 8.35% | [3] 7.25% | [4] -1.45% | [5] -3.5% | [6] -39.6%

O=C(O)C1C2C=CC(O2)C1C(=O)Nc1ccccc1 (centres undefined)
inactive: [1] 13.7% | [2] 3.5% | [3] 7.5% | [4] -1.9% | [5] -19.4% | [6] 8.3%

CC1=C(C(=O)CC(=O)C(=O)Nc2ccc(C)cc2C)Sc2ccccc2N1
inactive: [1] -1.55% | [2] -20.9% | [3] -33% | [4] -9.8% | [5] 6.2% | [6] 24.6%

CN1CCc2nc(N)nc(-c3nc(N)nc4c3CN(C)CC4)c2C1
inactive: [1] -3.15% | [2] -12.2% | [3] -11.4% | [4] -17.1% | [5] -37.1% | [6] -1.8%
